PubChem BioAssay (NCATS)
Values without a mark were called inactive. Inconclusive results are not listed. The source made the active and inactive calls. Unless noted, calls come from the whole dose curve; as a rule, active = well fitted curve in either direction with a large enough effect (not every such curve was filed as active); inconclusive = small, poorly fitted or top-dose-only effect, or another doubt; inactive = flat fitted curve, though single readings scatter.

Legend:
[1] = biological target: Lysosomal acid glucosylceramidase (Homo sapiens) (UniProt P04062); assay: Glucocerebrosidase-p2 (AID 348; in the data active = potency below about 10 µM; note: potency is the fitted concentration of half-maximal effect); conditions: purified GBA, blue fluorogenic substrate, 40 min
Procedure, shortened: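 Normal human glucocerebrosidase (0.2 nM) with blue fluorogenic substrate (80 uM final) in citrate/phosphate pH 5.9 with 10mM sodium taurocholate, 0.01% tween-20; 40 min RT, NaOH/glycine stop; fluorescence Ex 365/Em 440; AC50 from a titration from 0.6 nM upwards.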

[2] = AP1 Signaling Pathway (AID 357); conditions: ME-180 AP-1-bla reporter, EGF-induced, beta-lactamase ratio, 5 h; at 7.69 µM (top of the series) unless noted;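 note: ME-180 reporter cells stimulated with EGF at its EC50 level; % is set by controls: 0 for no effect and ±100 for the full control effect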
Procedure, shortened: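 First, ME-180 AP-1-bla cells were cultured overnight at 37 °C in low-serum Opti-MEM. Next, titrated compounds with EC50 EGF were incubated 5 hours. Finally, CCF4 was added for 2.5 hours and the 460/530 nm ratio recorded.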

[3] = biological target: Cytochrome P450 1A2 (Homo sapiens) (UniProt P05177); assay: p450-cyp1a2 (AID 410; calls by dose curve; note: potency is the fitted concentration of half-maximal effect;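 for activity change, negative = inhibition: -100% = full effect of reference inhibitor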); conditions: recombinant CYP1A2, luciferin-ME demethylation, luminescence; series mostly up to 11.4 µM
Procedure, shortened: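 20nM CYP1A2, 100uM Luciferin-ME (=Km), 100mM KPO4; cpd 10 min RT; +NADPH regen, 60 min RT; stop/detect 20 min; luminescence. Normalized to furafylline 57 uM = full inhibition.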

[4] = NFAT Signaling Pathway (AID 444); conditions: Jurkat NFAT-bla M1, carbachol, beta-lactamase ratio, 5 h; at 7.69 µM (top of the series) unless noted;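 note: carbachol stimulus at about its EC50 of 1 µM final; % is set by controls: 0 for no effect and ±100 for the full control effect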
Procedure, shortened: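 Jurkat cells carrying an NFAT-driven β-lactamase reporter and co-transfected muscarinic M1 receptor were treated with compound plus carbachol (1 uM final, an EC50 level) for 5 h at 37 °C. CCF4 loading followed for 1 h at RT; 460/530 nm ratio gave %activity.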

[5] = Stat Signaling Pathway (AID 446); conditions: ME-180 (cervical carcinoma) SIE beta-lactamase reporter, IL-6 stimulated, 5 h; at 7.69 µM (top of the series) unless noted;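 note: ME-180 cervical cancer cells given 40 pM IL-6 alongside compound; SIE-controlled beta-lactamase reporter measured as 460/530 nm FRET emission ratio; % is set by controls: 0 for no effect and ±100 for the full control effect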
Procedure, shortened: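 Compound effects on IL-6-induced STAT reporter activity were measured in ME-180 cells. After overnight culture, cells were co-treated with 40 pM IL-6 for 5 hrs before beta-lactamase substrate loading at room temperature.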

[6] = biological target: Glucocorticoid receptor (Homo sapiens) (UniProt P04150); assay: GR-GFP Redistribution (AID 450;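 active = compounds whose dose series gives a full or clear partial fitted curve of increased nuclear translocation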; note: potency is the fitted concentration of half-maximal effect); conditions: U2OS GR-GFP nuclear translocation, laser cytometry, 2 h
[7] = biological target: Glucocorticoid receptor (Homo sapiens) (UniProt P04150); assay: GR-EFC Redistribution (AID 451; calls by dose curve; note: potency is the fitted concentration of half-maximal effect); conditions: CHO-K1 GR-EFC translocation, beta-gal luminescence, 2 h
Procedure, shortened: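 CHO-K1 cells stably expressing nuclear-localized β-gal enzyme acceptor and GR fused C-terminally to the enzyme donor fragment; ligand-driven nuclear translocation restores β-gal by complementation. Compounds titrated up to 46 uM final, 2 h at 37 °C; luminescence read.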

[8] = biological target: Mitogen-activated protein kinase 10 (Mus musculus) (UniProt Q61831); assay: JNK3 AlphaScreen Assay (AID 530); conditions: JNK3 lysate, c-Jun phosphorylation; series mostly up to 11.4 µM;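 note: kinase came from lysate of stimulated human HepG2 cells; signal reports phosphorylation of biotinylated GST-cJun 1-79 at Ser73 with 10 µM ATP; % is set by controls: 0 for no effect and ±100 for the full control effect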
Procedure, shortened: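 Biotinylated GST-cJun(1-79) served as substrate for JNK3 in HepG2 lysates stimulated with IL-1beta and TNF-alpha. ATP was 10 uM final, pH 7.6. Ser73 phosphorylation was quantified by AlphaScreen (680 nm excitation).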

[9] = biological target: 3',5'-cyclic-AMP phosphodiesterase 4B (Homo sapiens) (UniProt Q07343); assay: qHTS Assay for Inhibitors of PDE-IV (AID 607; active = well fitted activation curve with a large enough effect in the main read-out, with a control signal flat, not every such curve was filed as active; note: % of control where 0% means no effect); conditions: HEK293 ACTOne CNG channel cells, membrane potential fluorescence; series mostly up to 22.9 µM
Procedure, shortened: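 ACTOne HEK293 cells carry a modified cAMP-gated CNG channel and express endogenous PDE4; plated 1000 cells/well, compounds up to 22.9 uM final. Membrane-potential dye fluorescence (ex 535/em 590) was read; parental cells received 10 uM forskolin + 100 uM RO 20-1724.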

[10] = biological target: Cytochrome P450 3A4 (Homo sapiens) (UniProt P08684); assay: qHTS Assay for Activators of Cytochrome P450 3A4 (AID 885; active = well fitted activation curve with a large enough effect; note: nearly all actives have a fitted effect of over 65% in size); conditions: recombinant CYP3A4, Luciferin-PPXE luminescence, 60 min; series mostly up to 11.4 µM
Procedure, shortened: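 CYP3A4 activity: Luciferin-PPXE O-dealkylation, 25uM substrate, 200mM KPO4, RT throughout. Read-out is luciferase luminescence; higher values reflect activation.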

Sequence of Lysosomal acid glucosylceramidase (Homo sapiens) (P04062 whole entry, looked up): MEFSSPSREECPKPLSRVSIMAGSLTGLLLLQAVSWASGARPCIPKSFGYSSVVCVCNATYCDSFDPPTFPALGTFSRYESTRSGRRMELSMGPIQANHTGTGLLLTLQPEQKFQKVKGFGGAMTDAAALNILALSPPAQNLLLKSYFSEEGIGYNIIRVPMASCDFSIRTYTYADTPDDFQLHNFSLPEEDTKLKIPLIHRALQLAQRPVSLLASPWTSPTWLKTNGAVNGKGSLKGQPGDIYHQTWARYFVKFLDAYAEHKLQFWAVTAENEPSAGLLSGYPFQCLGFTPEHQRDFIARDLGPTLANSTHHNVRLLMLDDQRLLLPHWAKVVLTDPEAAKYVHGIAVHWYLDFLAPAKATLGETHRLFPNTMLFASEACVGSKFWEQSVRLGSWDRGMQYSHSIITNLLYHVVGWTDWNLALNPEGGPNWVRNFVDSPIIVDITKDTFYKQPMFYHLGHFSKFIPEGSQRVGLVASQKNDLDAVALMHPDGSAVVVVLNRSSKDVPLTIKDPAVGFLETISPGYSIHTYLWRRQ
Sequence of 3',5'-cyclic-AMP phosphodiesterase 4B (Homo sapiens) (Q07343 whole entry, looked up): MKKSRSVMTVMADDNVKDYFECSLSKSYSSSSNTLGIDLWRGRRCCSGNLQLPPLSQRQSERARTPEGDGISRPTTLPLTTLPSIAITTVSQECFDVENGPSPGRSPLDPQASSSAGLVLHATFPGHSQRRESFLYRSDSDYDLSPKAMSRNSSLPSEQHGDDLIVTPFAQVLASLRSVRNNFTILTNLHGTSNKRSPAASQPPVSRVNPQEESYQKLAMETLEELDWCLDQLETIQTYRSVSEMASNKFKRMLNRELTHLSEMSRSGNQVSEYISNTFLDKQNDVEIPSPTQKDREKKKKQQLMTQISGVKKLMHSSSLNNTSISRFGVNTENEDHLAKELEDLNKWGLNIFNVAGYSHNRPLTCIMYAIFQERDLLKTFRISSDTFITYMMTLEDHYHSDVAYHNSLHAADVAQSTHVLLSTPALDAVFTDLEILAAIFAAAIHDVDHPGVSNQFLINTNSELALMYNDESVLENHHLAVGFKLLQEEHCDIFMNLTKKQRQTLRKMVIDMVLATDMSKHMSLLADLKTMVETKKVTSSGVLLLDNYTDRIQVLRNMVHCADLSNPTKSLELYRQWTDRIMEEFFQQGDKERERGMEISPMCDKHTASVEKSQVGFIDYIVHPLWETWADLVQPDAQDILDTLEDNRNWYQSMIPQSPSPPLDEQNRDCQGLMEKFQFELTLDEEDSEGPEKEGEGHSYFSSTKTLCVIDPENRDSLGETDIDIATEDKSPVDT
Sequence of Glucocorticoid receptor (Homo sapiens) (P04150 whole entry, looked up, the tested form may be a part): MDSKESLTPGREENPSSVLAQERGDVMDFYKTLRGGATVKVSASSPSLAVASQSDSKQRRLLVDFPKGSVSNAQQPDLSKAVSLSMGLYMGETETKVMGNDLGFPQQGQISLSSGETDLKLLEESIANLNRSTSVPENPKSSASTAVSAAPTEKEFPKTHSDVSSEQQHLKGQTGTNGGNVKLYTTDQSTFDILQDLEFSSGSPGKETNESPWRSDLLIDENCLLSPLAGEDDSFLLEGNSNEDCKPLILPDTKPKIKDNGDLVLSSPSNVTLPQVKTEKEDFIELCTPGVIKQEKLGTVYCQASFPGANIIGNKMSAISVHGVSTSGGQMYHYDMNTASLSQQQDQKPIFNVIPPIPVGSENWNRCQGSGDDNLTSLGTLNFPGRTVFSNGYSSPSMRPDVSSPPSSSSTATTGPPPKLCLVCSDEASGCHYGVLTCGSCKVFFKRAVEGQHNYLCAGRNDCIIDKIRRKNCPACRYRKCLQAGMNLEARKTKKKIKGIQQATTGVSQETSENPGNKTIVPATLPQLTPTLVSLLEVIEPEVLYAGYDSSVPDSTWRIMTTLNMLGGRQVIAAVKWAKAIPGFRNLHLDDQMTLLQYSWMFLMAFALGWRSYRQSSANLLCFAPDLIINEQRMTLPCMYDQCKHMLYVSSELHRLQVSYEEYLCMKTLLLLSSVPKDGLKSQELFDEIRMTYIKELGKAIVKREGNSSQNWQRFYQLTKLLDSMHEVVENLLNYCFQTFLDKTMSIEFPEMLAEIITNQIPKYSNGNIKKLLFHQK
Sequence of Cytochrome P450 3A4 (Homo sapiens) (P08684 whole entry, looked up): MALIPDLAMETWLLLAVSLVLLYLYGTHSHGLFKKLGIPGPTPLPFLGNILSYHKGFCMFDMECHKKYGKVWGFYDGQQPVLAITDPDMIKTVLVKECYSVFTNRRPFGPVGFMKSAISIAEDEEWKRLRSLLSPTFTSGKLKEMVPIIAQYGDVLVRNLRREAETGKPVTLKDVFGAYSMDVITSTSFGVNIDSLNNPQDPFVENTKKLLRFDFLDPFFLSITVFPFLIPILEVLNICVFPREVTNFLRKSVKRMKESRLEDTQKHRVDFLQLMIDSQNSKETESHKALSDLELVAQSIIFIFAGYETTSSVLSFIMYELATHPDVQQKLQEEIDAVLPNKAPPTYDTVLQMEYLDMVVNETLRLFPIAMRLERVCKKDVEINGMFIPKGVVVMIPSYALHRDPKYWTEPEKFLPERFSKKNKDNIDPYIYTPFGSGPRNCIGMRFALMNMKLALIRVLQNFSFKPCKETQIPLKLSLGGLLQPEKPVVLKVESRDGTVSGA
Sequence of Cytochrome P450 1A2 (Homo sapiens) (P05177 whole entry, looked up): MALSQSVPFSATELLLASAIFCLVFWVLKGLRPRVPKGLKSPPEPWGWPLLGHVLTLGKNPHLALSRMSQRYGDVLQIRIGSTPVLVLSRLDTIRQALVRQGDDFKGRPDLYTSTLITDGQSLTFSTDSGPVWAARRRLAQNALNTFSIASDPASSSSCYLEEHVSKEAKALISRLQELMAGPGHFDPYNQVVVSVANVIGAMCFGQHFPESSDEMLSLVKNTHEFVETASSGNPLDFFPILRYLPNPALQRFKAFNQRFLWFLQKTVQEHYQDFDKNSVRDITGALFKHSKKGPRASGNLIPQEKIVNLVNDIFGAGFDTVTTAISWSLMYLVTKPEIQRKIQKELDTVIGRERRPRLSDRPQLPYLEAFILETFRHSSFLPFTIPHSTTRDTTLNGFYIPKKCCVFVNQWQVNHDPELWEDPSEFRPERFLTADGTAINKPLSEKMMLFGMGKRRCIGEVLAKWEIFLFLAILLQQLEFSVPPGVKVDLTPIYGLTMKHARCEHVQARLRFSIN

| SMILES | Potency [1] [µM] | activity change, negative = inhibition [2] [%] | Potency [3] | activity change, negative = inhibition [4] [%] | activity, negative = inhibition [5] [%] | Potency [6] | Potency [7] | Potency [8] | Potency [9] | Potency [10] |
| --- | --- | --- | --- | --- | --- | --- | --- | --- | --- | --- |
| O=[N+]([O-])c1cc(Cl)cc2c1nc(NCCO)c1ccccc12 | > 11.4 | -24 | 0.02 µM (active) | 22.6 | -3.56 | > 46 µM | > 9.22 µM | inactive | inactive | inactive |
| N#C/C(=C\NC(=S)c1ccncc1)c1nc2ccccc2s1 | > 11.4 | -3.92 | 3.16 µM (active) | 8.12 | 11.3 | > 46 µM | > 9.22 µM | inactive | inactive | inactive |
| O=C(CSc1nc2ccccc2c2ccccc12)c1ccccc1 | > 11.4 | -2.08 | 0.251 µM (active) | 10.2 | -4.01 | > 46 µM | > 9.22 µM | inactive | inactive | inactive |
| C[C@@H]1CCCN(CP(=O)(c2ccccc2)c2ccccc2)C1 | > 11.4 | 2.85 | inactive | -1.11 | 0.378 | > 46 µM | > 9.22 µM | inactive | inactive | inactive |
| N/N=C1/c2ccccc2N[C@H]1OC(=O)Nc1cccc(Cl)c1 | > 11.4 | -17.3 | 0.794 µM (active) | -19.2 | -0.394 | > 46 µM | > 9.22 µM | inactive | inactive | inactive |
| Cc1ccc(N=Nc2ccc(N)cc2C)c(S(N)(=O)=O)c1 | > 11.4 | 2.62 | 0.501 µM (active) | 15.6 | -6.29 | > 46 µM | > 9.22 µM | inactive | inactive | inactive |
| [O-][n+]1c(CN2CCCCC2)nc2cccc3c2c1-c1ccccc1-3 | > 11.4 | -8.04 | 1.58 µM (active) | 26.2 | 6.89 | > 46 µM | > 9.22 µM | inactive | inactive | inactive |
| O=C(O)c1cc(-c2ccncc2)nc2ccccc12 | > 11.4 | 3.07 | inactive | -5.13 | -5.62 | > 46 µM | > 9.22 µM | inactive | inactive | inactive |
| O=C(CSc1nc2ccc([N+](=O)[O-])cc2s1)c1ccc2ccccc2c1 | > 11.4 | -4.94 | 3.16 µM (active) | 9.35 | 8.96 | > 46 µM | > 9.22 µM | inactive | inactive | inactive |
| COCCn1c(=O)c(-c2ccccc2)nc2cnc(Oc3ccccc3)nc21 | > 11.4 | -29.9 | 1.58 µM (active) | -6.49 | -4.14 | > 9.22 µM | > 46 µM | inactive | inactive | inactive |
| C[C@@]12CCC(=O)C=C1CC[C@H]1[C@@H]2[C@@H](O)C[C@]2(C)[C@@H]1CC[C@@]2(O)C(=O)COC(=O)C1CCCC1 | > 11.4 | -7.32 | inactive | 4.12 | -0.238 | 0.0333 µM (active) | 0.61 µM (active) | inactive | inactive | inactive |
| O=C(O)[C@@H]1[C@@H](C(=O)NCc2ccncc2)[C@@H]2C=C[C@@H]1O2 | > 11.4 | 4.03 | 5.01 µM (active) | 8.48 | -1.14 | > 46 µM | > 9.22 µM | inactive | inactive | inactive |
| S=C(Nc1ccc2c(c1)Cc1ccccc1-2)Nc1ccc2c(c1)Cc1ccccc1-2 | > 11.4 | -4.53 | 0.2 µM (active) | 9.24 | 3.09 | > 46 µM | > 9.22 µM | inactive | inactive | inactive |
| COc1ccc(C=Nc2c(O)ccc3ccccc23)cc1OC | > 11.4 | -0.822 | 0.251 µM (active) | 9.83 | -1.67 | > 46 µM | > 9.22 µM | inactive | inactive | inactive |
